Results filed as inconclusive are left out. Calls of active or inactive are those of the source. Calls come from the whole dose curve; as a rule, active = well fitted curve in the direction sought with a large enough effect; inconclusive = small, poorly fitted or top-dose-only effect, or another doubt; inactive = no such curve, though single readings can be large; an effect the other way counts as inactive or inconclusive.
Assays:
[1] = tested on: HaCat; experiment: Cytotoxic Profiling of Annotated Libraries Using Quantitative High-Throughput Screening (AID 1296008); conditions: Five cell lines viability, CellTiter-Glo ATP luminescence, 48-72 h; max response: active compounds read low; note: nearly all actives have a fitted effect of over 60% in size
Method in brief: (§1)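 Cells exposed to compounds for 48 or 72 hr at 37 degrees Celsius. Viability read as ATP-coupled luminescence with CellTiter-Glo after 10 min at room temperature.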

[2] = tested on: KB-3-1; experiment: as above; conditions: Five cell lines viability, CellTiter-Glo ATP luminescence, 48-72 h; max response: active compounds read low
Method in brief: as §1

[3] = tested on: MCC-13; experiment: qHTS assay to identify novel small-molecules to repurpose for Merkel cell carcinoma treatment (AID 1296009); conditions: MCC and control cell lines, CellTiter-Glo viability, 72 h; series mostly up to 46 µM; note: nearly all actives have a fitted effect of over 60% in size
Method in brief: (§2)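 Cells were incubated with compound for 72 hr at 37 degree celsius before CellTiter-Glo addition. Luminescence was normalized with no-cell wells as full cytotoxicity and DMSO as baseline.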

[4] = tested on: MCC-26; experiment: as above; conditions: MCC and control cell lines, CellTiter-Glo viability, 72 h; series mostly up to 46 µM
Method in brief: as §2

[5] = tested on: MKL-1; experiment: as above; conditions: MCC and control cell lines, CellTiter-Glo viability, 72 h; series mostly up to 46 µM
Method in brief: as §2

[6] = tested on: MKL-2; experiment: as above; conditions: MCC and control cell lines, CellTiter-Glo viability, 72 h; series mostly up to 46 µM
Method in brief: as §2

[7] = tested on: UISO; experiment: as above; conditions: MCC and control cell lines, CellTiter-Glo viability, 72 h; series mostly up to 46 µM
Method in brief: as §2

[8] = tested on: WaGa; experiment: as above; conditions: MCC and control cell lines, CellTiter-Glo viability, 72 h; series mostly up to 46 µM
Method in brief: as §2

[9] = tested on: C33A; experiment: Primary qHTS to identify gynecologic anti-cancer compounds using libraries of approved drugs and bioactive compounds (AID 1345084); conditions: Gynecologic cancer cell panel viability, ATPlite luminescence, 48 h; series mostly up to 57.5 µM; note: nearly all actives have a fitted effect of over 55% in size
Method in brief: (§3)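 Cells, 1,000 per well, plated 16 h, then exposed 48 h at 37 C to compounds. Viability by ATPlite luminescence after 15 min at room temperature.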

[10] = tested on: CAOV3; experiment: as above; conditions: Gynecologic cancer cell panel viability, ATPlite luminescence, 48 h; series mostly up to 57.5 µM
Method in brief: as §3

[11] = tested on: CASKI; experiment: as above; conditions: Gynecologic cancer cell panel viability, ATPlite luminescence, 48 h; series mostly up to 57.5 µM
Method in brief: as §3

[12] = tested on: HeLa; experiment: as above; conditions: Gynecologic cancer cell panel viability, ATPlite luminescence, 48 h; series mostly up to 57.5 µM
Method in brief: as §3

[13] = tested on: Hek293T; experiment: as above; conditions: Gynecologic cancer cell panel viability, ATPlite luminescence, 48 h, control line for the selectivity index; series mostly up to 57.5 µM
Method in brief: as §3

[14] = tested on: JEG-3; experiment: as above; conditions: Gynecologic cancer cell panel viability, ATPlite luminescence, 48 h; series mostly up to 57.5 µM
Method in brief: as §3

[15] = tested on: OV90; experiment: as above; conditions: Gynecologic cancer cell panel viability, ATPlite luminescence, 48 h; series mostly up to 57.5 µM
Method in brief: as §3

[16] = tested on: NIH3T3; experiment: Cytotoxic Profiling of Annotated Libraries Using Quantitative High-Throughput Screening (AID 1296008); conditions: Five cell lines viability, CellTiter-Glo ATP luminescence, 48-72 h; max response: active compounds read low; note: nearly all actives have a fitted effect of over 60% in size
Method in brief: as §1

[17] = tested on: Es-2; experiment: Primary qHTS to identify gynecologic anti-cancer compounds using libraries of approved drugs and bioactive compounds (AID 1345084); conditions: Gynecologic cancer cell panel viability, ATPlite luminescence, 48 h; series mostly up to 57.5 µM; note: nearly all actives have a fitted effect of over 55% in size
Method in brief: as §3
% is set by controls: 0 for no effect and ±100 for the full control effect; potency is the fitted concentration of half-maximal effect.

CNCC[C@@H](Oc1ccccc1C)c1ccccc1
inactive: max response [1] 1.42% | max response [2] -7.4% | Potency [3] | Potency [4] | Potency [5] | Potency [6] | Potency [7] | Potency [8] | Potency [9] | Potency [10] | Potency [11] | Potency [12] | Potency [13] | Potency [14] | Potency [15]

COc1ccc(/C=C/C(=O)c2ccc(OC)cc2OC)cc1
active: Potency [6] 5.31 µM
inactive: max response [1] -62.6% | max response [16] -18.9% | Potency [17] | Potency [12] | Potency [13] | Potency [14]

C/C=C(/C(=C/C)c1ccc(O)cc1)c1ccc(O)cc1
inactive: max response [1] -0.716% | max response [2] -11.5% | Potency [3] | Potency [4] | Potency [5] | Potency [6] | Potency [7] | Potency [9] | Potency [10] | Potency [11] | Potency [17] | Potency [12] | Potency [13] | Potency [14]

COc1cccc(CCc2ccccc2OCC(CN(C)C)OC(=O)CCC(=O)O)c1 (configuration not stated)
inactive: max response [2] -2.49% | max response [16] -1.97% | Potency [3] | Potency [4] | Potency [5] | Potency [7] | Potency [9] | Potency [10] | Potency [11] | Potency [17] | Potency [12] | Potency [13] | Potency [14]

N[C@H](CO)C(=O)O
inactive: max response [2] -2.03%

C1CCc2nnnn2CC1
inactive: max response [2] 18.9%

COC(=O)[C@H]1[C@H]2C[C@H]3c4[nH]c5ccccc5c4CCN3C[C@H]2CC[C@@H]1O
inactive: max response [2] -10.9%

CNCCC=C1c2ccccc2CCc2ccccc21
inactive: max response [2] -9.12%

COc1c(C)c2c(c(O)c1C/C=C(\C)CCC(=O)O)C(=O)OC2
inactive: max response [2] -17.8% | Potency [10] | Potency [14]
active: Potency [16] 1.68 µM | Potency [8] 531 nM | Potency [17] 2.82 µM

CCCCN1CCCC1C(=O)Nc1c(C)cc(C)cc1C (configuration not stated)
inactive: max response [2] -0.66% | max response [16] -4.8% | Potency [3] | Potency [4] | Potency [5] | Potency [6] | Potency [7] | Potency [8] | Potency [9] | Potency [10] | Potency [11] | Potency [17] | Potency [12] | Potency [13] | Potency [14]

O=C(COc1ccc(Cl)cc1)N1CCN(Cc2ccc3c(c2)OCO3)CC1
inactive: max response [2] -11.1% | max response [16] 0.953% | Potency [3] | Potency [4] | Potency [5] | Potency [7] | Potency [9] | Potency [10] | Potency [11] | Potency [17] | Potency [12] | Potency [13] | Potency [14] | Potency [15]

Nc1cc(Cl)c(NC2=NCCN2)c(Cl)c1
inactive: max response [2] -1.36%

CC/C(=C(/CC)c1ccc(O)cc1)c1ccc(O)cc1
inactive: max response [2] -22.7% | max response [16] -25.4% | Potency [3] | Potency [4] | Potency [5] | Potency [9] | Potency [11] | Potency [17] | Potency [12] | Potency [13] | Potency [14] | Potency [15]

CCCCCCc1ccc(O)cc1O
inactive: max response [2] 0.129% | max response [16] 4.72% | Potency [3] | Potency [5] | Potency [6] | Potency [7] | Potency [8] | Potency [9] | Potency [11] | Potency [17] | Potency [12] | Potency [13] | Potency [14] | Potency [15]

CCCC1O[C@@H]2C[C@H]3[C@@H]4CCC5=CC(=O)C=C[C@]5(C)[C@H]4[C@@H](O)C[C@]3(C)[C@]2(C(=O)CO)O1 (some centres not stated)
inactive: max response [2] 0.499%

CN(C)C(=S)SC(=S)N(C)C
active: Potency [16] 2.66 µM | Potency [3] 2.99 µM | Potency [6] 3.35 µM | Potency [7] 1.19 µM | Potency [9] 15.8 µM | Potency [15] 7.94 µM
inactive: max response [2] 31.5% | Potency [11] | Potency [17] | Potency [12] | Potency [14]

C#C[C@]1(O)CC[C@H]2[C@@H]3CCc4cc(OC5CCCC5)ccc4[C@H]3CC[C@@]21C
active: Potency [15] 20 µM
inactive: max response [2] -14.7% | Potency [3] | Potency [4] | Potency [9] | Potency [11] | Potency [17] | Potency [12] | Potency [13] | Potency [14]

O=C1CCC(c2ccc(-n3ccnc3)cc2)=NN1
inactive: max response [2] 11.9%

C[C@@H]1C(=O)NC2=Nc3cccc(Cl)c3CN21
inactive: max response [2] -2.45%

CCCCCCCCCCCCCCNCCO
inactive: max response [2] 5.95% | Potency [3] | Potency [8] | Potency [11] | Potency [17] | Potency [12] | Potency [13] | Potency [14] | Potency [15]

CCCSS/C(CCO)=C(\C)N(C=O)Cc1cnc(C)nc1N
inactive: max response [2] 33.8% | Potency [9] | Potency [10] | Potency [11] | Potency [12] | Potency [13] | Potency [14] | Potency [15]
active: Potency [4] 26.6 µM | Potency [5] 21.1 µM | Potency [6] 6.68 µM | Potency [7] 29.9 µM

CC[C@H](C)C(=O)O[C@H]1CCC=C2C=C[C@H](C)[C@H](CC[C@@H]3C[C@@H](O)CC(=O)O3)[C@H]21
inactive: max response [2] 3.96%

Cc1ccccc1C(=O)Nc1ccc(C(=O)N2CCCC(N(C)C)c3ccccc32)cc1 (configuration not stated)
active: Potency [2] 7.31 µM | Potency [16] 9.44 µM
inactive: Potency [3] | Potency [4] | Potency [5] | Potency [6] | Potency [7] | Potency [8] | Potency [9] | Potency [14] | Potency [15]

O=C(Nc1ccc(Cl)c(Cl)c1)C1CC1
inactive: max response [2] -14.1% | max response [16] -1.64% | Potency [3] | Potency [4] | Potency [5] | Potency [6] | Potency [7] | Potency [8] | Potency [9] | Potency [11] | Potency [17] | Potency [12] | Potency [13] | Potency [14] | Potency [15]
